Laboratory results: PubChem BioAssay (Tox21)
Results filed as inconclusive are left out. Calls of active or inactive are those of the source. Calls follow the shape of the dose curve; as a rule, active = well fitted curve in the direction sought with a large enough effect in the repeat runs; inconclusive = weak or mixed curves; inactive = no such curve, though single readings can be large; an effect the other way counts as inactive or inconclusive.

What was measured:
[1] = qHTS assay to identify small molecule agonists of the RXR signaling pathway - cell viability counter screen (AID 1159529);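 also: HEK 293T cells carrying an RXR-alpha UAS beta-lactamase reporter; series mostly up to about 77 µM; nearly all actives have a fitted effect of over 50% in size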
Summary of the method: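 Same-well viability check after the LiveBLAzer FRET read: CellTiter-Glo added, luminescence measured after 30 min at room temperature. Reporter HEK 293T cells had been treated with compounds for 16 hr following a 5 hr preincubation.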

[2] = qHTS assay to identify small molecule antagonists of the retinoic acid receptor (RAR) signaling pathway (AID 1159552; also: nearly all actives have a fitted effect of over 50% in size)
Summary of the method: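 Readout: luciferase luminescence, 30 min post-reagent at RT. Setup: C3RL4 RARE reporter cells, compounds plus retinol 1 uM final, 6 hr incubation at 37 C and 5% CO2.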

[3] = qHTS assay to identify small molecule agonists of the retinoic acid receptor (RAR) signaling pathway (AID 1159553)
Summary of the method: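 C3RL4 cells carrying a RARE luciferase reporter were plated overnight at 37 C, then exposed to compounds in DMSO for 6 hr at 37 C and 5% CO2. Luminescence was read 30 min after luciferase reagent addition at room temperature.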

[4] = molecular target: Luciferin 4-monooxygenase (Photinus pyralis) (UniProt P08659); assay: qHTS assay to identify small molecule inhibitors of firefly luciferase (AID 1224835); also: series mostly up to about 120 µM; nearly all actives have a fitted effect of over 25% in size
Luciferin 4-monooxygenase (Photinus pyralis), sequence (P08659 whole entry, looked up): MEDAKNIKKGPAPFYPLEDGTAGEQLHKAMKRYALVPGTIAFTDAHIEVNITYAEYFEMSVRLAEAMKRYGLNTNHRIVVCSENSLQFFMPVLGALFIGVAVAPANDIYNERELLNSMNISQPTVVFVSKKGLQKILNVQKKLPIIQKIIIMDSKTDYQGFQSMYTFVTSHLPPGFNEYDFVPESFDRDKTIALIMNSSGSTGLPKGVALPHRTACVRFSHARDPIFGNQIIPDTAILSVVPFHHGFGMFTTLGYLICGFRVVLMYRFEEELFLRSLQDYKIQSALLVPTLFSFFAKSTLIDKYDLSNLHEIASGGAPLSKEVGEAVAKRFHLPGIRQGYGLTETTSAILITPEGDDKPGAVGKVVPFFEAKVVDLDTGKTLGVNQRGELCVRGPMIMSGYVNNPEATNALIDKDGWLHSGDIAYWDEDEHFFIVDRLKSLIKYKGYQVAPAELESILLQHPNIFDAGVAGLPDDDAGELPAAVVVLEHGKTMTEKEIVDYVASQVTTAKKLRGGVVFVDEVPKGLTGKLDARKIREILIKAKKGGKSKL
Summary of the method: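 Inhibition of purified Photinus luciferase is measured by luminescence. Substrate levels (D-luciferin, ATP) sit at their KM values. Each compound is tested in a concentration series.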

[5] = qHTS assay to identify small molecule agonists of the constitutive androstane receptor (CAR) signaling pathway - cell viability counter screen (AID 1224836); also: series mostly up to about 92 µM; nearly all actives have a fitted effect of over 45% in size
Summary of the method: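 Compound titrations (15 concentrations) went onto HepG2-CYP2B6-hCAR cells 4 h after seeding, alongside PK11195 at a final 0.75 uM; a 23 h, 37 C/5% CO2 incubation preceded CellTiter-Fluor viability measurement.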

[6] = qHTS assay to identify small molecule antagonists of the constitutive androstane receptor (CAR) signaling pathway - cell viability counter screen (AID 1224837); also: series mostly up to about 92 µM; nearly all actives have a fitted effect of over 45% in size
Summary of the method: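 HepG2 cells stably expressing hCAR and a CYP2B6-2.2kb reporter were plated and pre-incubated 4 hr at 37 C/5% CO2, then given compounds at 15 concentrations plus 50 nM CITCO (final). After 23 hr, viability was read by CellTiter-Fluor fluorescence.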

[7] = molecular target: Nuclear receptor subfamily 1 group I member 3 (Homo sapiens) (UniProt Q14994); assay: qHTS assay to identify small molecule antagonists of the constitutive androstane receptor (CAR) signaling pathway (AID 1224838); also: nearly all actives have a fitted effect of over 40% in size
Nuclear receptor subfamily 1 group I member 3 (Homo sapiens), sequence (Q14994 whole entry, looked up): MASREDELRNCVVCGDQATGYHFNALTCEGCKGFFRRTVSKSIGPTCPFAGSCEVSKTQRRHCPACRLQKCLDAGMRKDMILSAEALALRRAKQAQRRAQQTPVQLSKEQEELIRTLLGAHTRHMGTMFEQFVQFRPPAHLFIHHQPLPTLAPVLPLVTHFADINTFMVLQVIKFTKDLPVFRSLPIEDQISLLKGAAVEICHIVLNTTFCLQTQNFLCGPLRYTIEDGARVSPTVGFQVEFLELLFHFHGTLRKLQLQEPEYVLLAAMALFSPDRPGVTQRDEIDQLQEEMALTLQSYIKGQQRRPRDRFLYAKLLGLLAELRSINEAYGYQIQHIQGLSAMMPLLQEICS
Summary of the method: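 HepG2 cells stably co-transfected with hCAR and a CYP2B6-2.2kb luciferase reporter were seeded 4 h before compound addition at 15 concentrations. Cells were stimulated with 50 nM CITCO (final) for 24 h at 37 C; luciferase luminescence was then read.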

[8] = molecular target: Nuclear receptor subfamily 1 group I member 3 (Homo sapiens) (UniProt Q14994); assay: qHTS assay to identify small molecule agonists of the constitutive androstane receptor (CAR) signaling pathway (AID 1224839);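 also: HepG2 cells stably carrying human CAR and a CYP2B6 luciferase reporter; series mostly up to about 92 µM; nearly all actives have a fitted effect of over 15% in size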
Summary of the method: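 In this screen, CAR-driven CYP2B6 promoter activity is measured by luminescence in HepG2-CYP2B6-hCAR cells after 24 h with test compounds and 0.75 uM PK11195 (final concentration).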

[9] = qHTS assay to identify small molecule antagonists of the estrogen related receptor (ERR) signaling pathway from Tox21 library - cell viability counter screen (AID 1224834); also: nearly all actives have a fitted effect of over 30% in size
Summary of the method: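 ERR reporter cells were plated 6 h before compound addition, then exposed to test compounds in DMSO for 17.5 h at 37 C. Viability was read as CellTiter-Fluor fluorescence after a 30-minute incubation at 37 C.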

[10] = qHTS assay to identify small molecule antagonists of the retinoid acid receptor (RAR) signaling pathway - cell viability counter screen (AID 1159551); also: nearly all actives have a fitted effect of over 35% in size
Summary of the method: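 C3RL4 cells were seeded overnight at 37 C, then treated with compounds plus 1 uM (final) retinol for 6 h at 37 C. Viability was read as ATP by CellTiter-Glo luminescence after 30 min at room temperature.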
% is scaled to controls: 0 for no effect and ±100 for the full control effect.

C/C(Cl)=C/CCl
inactive: Potency [1] | outcome [2] | Potency [3] | Potency [4] | outcome [5] | outcome [6] | outcome [7] | Potency [8]

CCCc1ccc(O)c(OC)c1
inactive: Potency [1] | outcome [2] | outcome [9] | Potency [4] | outcome [6] | outcome [7] | Potency [8]

CC12CCCC=C1C(=O)OC2=O (centres undefined)
inactive: Potency [1] | outcome [2] | outcome [9] | Potency [4] | outcome [6]

CCCCN=C(N)N=C(N)N
inactive: Potency [1] | outcome [9] | Potency [4] | outcome [5] | outcome [6] | outcome [7] | Potency [8]

CC1(C)CC(N)CC(C)(C)N1
inactive: Potency [1] | outcome [2] | outcome [9] | Potency [4] | outcome [5] | outcome [6] | outcome [7] | Potency [8]

N=C(N)N1CCc2ccccc2C1
inactive: activity change, negative = cytotoxicity [1] 2.64% [at 6.97 µM] | activity, negative = inhibition [2] -2.43% [at 8.39 µM] | activation [3] -0.224% [at 8.36 µM] | viability change, negative = cytotoxic [9] 2.84% [at 8.39 µM] | activity change, negative = inhibition [4] -2.87% [at 10.5 µM] | viability change, negative = cytotoxic [5] -1.33% [at 8.39 µM] | activity change, negative = cytotoxicity [6] 1.11% [at 8.39 µM]

COC(=O)C(c1ccccc1Cl)N1CCc2sccc2C1 (centres undefined)
inactive: Potency [1] | outcome [2] | Potency [3] | outcome [9] | Potency [4] | outcome [5] | outcome [6] | outcome [7]

c1coc(Cn2cccc2)c1
inactive: Potency [1] | outcome [2] | Potency [3] | outcome [9] | Potency [4] | outcome [5] | outcome [6] | outcome [7] | Potency [8]

N#Cc1ccccc1C#N
inactive: Potency [1] | outcome [2] | Potency [3] | outcome [9] | Potency [4] | outcome [5] | outcome [6]

COC(=O)/C=C(\C)CCC=C(C)C
inactive: Potency [1] | outcome [2] | Potency [3] | outcome [9] | Potency [4] | outcome [5] | outcome [6]

COc1ccccc1N1CCN(CC(O)COc2cc(OC)c(OC)c(OC)c2)CC1 (centres undefined)
inactive: Potency [1] | outcome [2] | Potency [3] | outcome [9] | Potency [4] | outcome [5] | outcome [6] | Potency [8]

CCCC(C)C(O)CC (centres undefined)
inactive: Potency [1] | Potency [3] | outcome [9] | Potency [4] | outcome [6]

CC(C)(O)c1ccc(C(C)(C)O)cc1
inactive: Potency [1] | outcome [2] | Potency [3] | outcome [9] | Potency [4] | outcome [5] | outcome [6] | outcome [7] | Potency [8]

C=C(C)C(=O)OCCOC1CC2CC1C1C=CCC21 (centres undefined)
inactive: Potency [1] | outcome [2] | Potency [3] | Potency [4] | outcome [5] | outcome [6] | outcome [7] | Potency [8]

CCCC(=O)OC
inactive: outcome [10] | outcome [2] | Potency [3] | outcome [9] | Potency [4] | outcome [5] | outcome [6]

C=CCON/C(CCC)=C1\C(=O)CC(C)(C)C(C(=O)OC)=C1O
inactive: Potency [1] | outcome [2] | Potency [3] | outcome [9] | Potency [4] | outcome [5] | outcome [6] | outcome [7] | Potency [8]

CCCCN1C(=O)c2ccccc2C1=O
inactive: Potency [1] | outcome [10] | Potency [4] | outcome [5] | outcome [6] | outcome [7] | Potency [8]

Nc1nc(Cl)cc(Cl)n1
inactive: Potency [1] | outcome [2] | outcome [9] | Potency [4] | outcome [5] | outcome [6] | outcome [7]

O=CN1CCCCC1
inactive: outcome [10] | Potency [3] | Potency [4] | outcome [6] | outcome [7] | Potency [8]

CCOC(=O)[C@H](CCc1ccccc1)N[C@H]1CS[C@H](c2cccs2)CN(CC(=O)O)C1=O
inactive: outcome [2] | Potency [3] | outcome [9] | Potency [4] | outcome [5] | outcome [6]

COc1cnc(NS(=O)(=O)c2ccc(N)cc2)nc1
inactive: outcome [10] | outcome [2] | Potency [3] | outcome [9] | Potency [4] | outcome [5] | outcome [6] | Potency [8]

O=S(=O)(O)CC(O)CCl (centres undefined)
inactive: outcome [10] | outcome [2] | Potency [3] | outcome [9] | Potency [4] | outcome [5] | outcome [6] | outcome [7] | Potency [8]

CC1(C)C(=O)C(C)(C)C1=O
inactive: outcome [10] | Potency [3] | Potency [4] | outcome [5] | outcome [6] | outcome [7] | Potency [8]

Cc1cc2c(cc1CC(=O)c1sccc1S(=O)(=O)Nc1onc(C)c1Cl)OCO2
inactive: outcome [10] | Potency [3] | outcome [9] | Potency [4] | outcome [5] | outcome [6] | outcome [7] | Potency [8]

Cc1ccc(Br)cc1
inactive: outcome [10] | outcome [2] | Potency [3] | Potency [4] | outcome [5] | outcome [6] | outcome [7] | Potency [8]

C/C=C(\C)C=O
inactive: outcome [2] | Potency [4] | outcome [5] | outcome [6]

CN(C)c1ccncc1
inactive: outcome [10] | outcome [2] | Potency [3] | Potency [4] | outcome [5] | outcome [6] | outcome [7] | Potency [8]

CC(=O)SC[C@@H](C)C(=O)N1CCC[C@H]1C(=O)N[C@@H](Cc1ccccc1)C(=O)O
inactive: outcome [10] | outcome [2] | Potency [3] | outcome [9] | Potency [4] | outcome [5] | outcome [6]
